What all share (assay): DAPPL (digital affinity profiling via proximity ligation, sequencing); 10 mM Tris-HCl pH 7.5, 50 mM NaCl, 1 mM DTT, 4% glycerol, room temperature, 30 min; GST-TFs on glutathione beads, 16-mer random dsDNA library, 0.1% formaldehyde crosslink after washing; high values mean tight binding
Holding throughout (details): protein: recombinant; tags: N-terminal GST; dsDNA, one strand shown

The target of one assay is T1, ELK4 (Homo sapiens, UniProt P28324-2 1-405).
T1 sequence: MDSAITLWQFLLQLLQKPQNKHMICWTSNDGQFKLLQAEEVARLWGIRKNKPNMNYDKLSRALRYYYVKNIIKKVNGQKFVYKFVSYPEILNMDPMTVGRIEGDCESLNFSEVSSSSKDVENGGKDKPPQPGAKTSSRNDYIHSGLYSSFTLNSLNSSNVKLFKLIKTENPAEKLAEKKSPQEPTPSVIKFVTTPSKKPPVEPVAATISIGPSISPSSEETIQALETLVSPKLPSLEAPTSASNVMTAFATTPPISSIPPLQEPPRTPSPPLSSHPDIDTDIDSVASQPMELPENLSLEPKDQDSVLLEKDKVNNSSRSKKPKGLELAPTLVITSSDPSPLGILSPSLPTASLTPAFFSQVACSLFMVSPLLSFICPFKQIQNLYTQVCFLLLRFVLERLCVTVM
In short, it runs like this:
(§1)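 GST fusions of human transcription factors were expressed in yeast and captured with glutathione beads. Once given DNA barcodes and pooled alongside a tag-only sample, they were incubated for 30 min at room temperature with 200 nmole of a random double-stranded 16-mer DNA library in Tris/NaCl/DTT/glycerol buffer, then washed, crosslinked (0.1% formaldehyde), proximity-ligated, PCR-amplified and sequenced on an Illumina NextSeq500. The binding signal of each hexamer is its read frequency for a factor divided by its frequency for the tag-only sample.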

The target in a further assay is T2, ETV2 (Homo sapiens, UniProt O00321 1-342).
T2 sequence: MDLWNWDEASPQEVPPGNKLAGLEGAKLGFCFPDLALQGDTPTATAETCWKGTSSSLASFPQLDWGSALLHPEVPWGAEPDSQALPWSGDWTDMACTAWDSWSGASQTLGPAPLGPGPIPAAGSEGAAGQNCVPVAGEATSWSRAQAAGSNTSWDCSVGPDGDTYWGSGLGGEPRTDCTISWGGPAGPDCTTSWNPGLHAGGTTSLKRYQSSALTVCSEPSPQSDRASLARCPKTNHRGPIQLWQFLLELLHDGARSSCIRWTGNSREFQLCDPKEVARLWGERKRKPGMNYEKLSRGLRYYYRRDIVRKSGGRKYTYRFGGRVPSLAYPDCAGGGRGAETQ
In short, it runs like this:
as §1

The target of the next assay is T3, ELF3 (Homo sapiens, UniProt P78545 1-371).
T3 sequence: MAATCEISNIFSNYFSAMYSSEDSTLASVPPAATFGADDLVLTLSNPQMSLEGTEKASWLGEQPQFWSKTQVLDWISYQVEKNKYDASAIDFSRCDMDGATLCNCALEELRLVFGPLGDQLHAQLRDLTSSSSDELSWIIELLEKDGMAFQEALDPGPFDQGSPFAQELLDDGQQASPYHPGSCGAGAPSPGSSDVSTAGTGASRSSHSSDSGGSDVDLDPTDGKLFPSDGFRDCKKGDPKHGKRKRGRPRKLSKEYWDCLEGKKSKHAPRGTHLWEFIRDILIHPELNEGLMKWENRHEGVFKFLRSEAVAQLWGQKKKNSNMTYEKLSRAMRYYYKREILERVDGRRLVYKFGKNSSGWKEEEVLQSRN
In outline:
as §1

For the next assay, the target named is ETV1 (Homo sapiens, UniProt P50549 1-477). In short, it runs like this:
as §1

The next assay has as its target T4, ERF (Homo sapiens, UniProt P50548 1-548).
T4 sequence: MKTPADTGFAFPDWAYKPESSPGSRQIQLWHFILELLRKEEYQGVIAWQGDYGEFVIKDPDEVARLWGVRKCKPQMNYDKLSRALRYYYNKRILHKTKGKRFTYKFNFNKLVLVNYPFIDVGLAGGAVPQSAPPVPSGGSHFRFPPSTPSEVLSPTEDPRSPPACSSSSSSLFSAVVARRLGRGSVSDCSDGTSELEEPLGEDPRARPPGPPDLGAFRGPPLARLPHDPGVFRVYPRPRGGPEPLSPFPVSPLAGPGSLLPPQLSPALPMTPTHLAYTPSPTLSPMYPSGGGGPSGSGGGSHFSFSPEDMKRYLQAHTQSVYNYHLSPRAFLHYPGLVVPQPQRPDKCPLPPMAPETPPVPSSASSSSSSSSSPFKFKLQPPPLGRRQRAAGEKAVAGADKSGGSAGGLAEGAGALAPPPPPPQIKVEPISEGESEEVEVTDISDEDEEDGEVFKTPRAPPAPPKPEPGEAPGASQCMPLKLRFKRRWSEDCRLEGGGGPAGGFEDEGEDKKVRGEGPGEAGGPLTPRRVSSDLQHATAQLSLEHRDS
In short, it runs like this:
as §1

Another assay deals with T5, ETV3L (Homo sapiens, UniProt Q6ZN32 1-361).
T5 sequence: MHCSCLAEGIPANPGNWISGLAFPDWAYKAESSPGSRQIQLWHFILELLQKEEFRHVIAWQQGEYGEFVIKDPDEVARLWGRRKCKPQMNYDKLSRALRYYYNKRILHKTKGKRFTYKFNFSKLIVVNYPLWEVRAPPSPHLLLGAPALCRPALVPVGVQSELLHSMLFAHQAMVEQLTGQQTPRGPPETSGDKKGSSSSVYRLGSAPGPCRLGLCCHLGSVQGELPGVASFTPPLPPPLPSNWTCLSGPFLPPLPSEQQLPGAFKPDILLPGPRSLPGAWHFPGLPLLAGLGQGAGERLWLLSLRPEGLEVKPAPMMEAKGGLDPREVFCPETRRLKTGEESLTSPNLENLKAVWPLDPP
In outline: as §1

In a further assay the target is T6, ETS2 (Homo sapiens, UniProt P15036 1-469).
T6 sequence: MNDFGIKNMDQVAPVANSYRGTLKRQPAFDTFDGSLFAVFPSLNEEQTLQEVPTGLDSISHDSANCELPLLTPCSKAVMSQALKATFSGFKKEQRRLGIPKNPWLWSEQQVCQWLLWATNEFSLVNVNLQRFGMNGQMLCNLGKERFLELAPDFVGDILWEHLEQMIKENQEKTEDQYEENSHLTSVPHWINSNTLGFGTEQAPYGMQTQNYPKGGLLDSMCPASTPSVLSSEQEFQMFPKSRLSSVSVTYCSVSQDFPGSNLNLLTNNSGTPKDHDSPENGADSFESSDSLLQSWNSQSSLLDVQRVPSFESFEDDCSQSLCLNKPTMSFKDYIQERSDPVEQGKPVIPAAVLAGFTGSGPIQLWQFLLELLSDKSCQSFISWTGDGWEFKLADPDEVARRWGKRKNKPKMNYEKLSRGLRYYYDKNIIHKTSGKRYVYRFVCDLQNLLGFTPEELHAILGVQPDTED
In short, it runs like this: as §1

The target in the next assay is T7, ETV7 (Homo sapiens, UniProt Q9Y603 1-341).
T7 sequence: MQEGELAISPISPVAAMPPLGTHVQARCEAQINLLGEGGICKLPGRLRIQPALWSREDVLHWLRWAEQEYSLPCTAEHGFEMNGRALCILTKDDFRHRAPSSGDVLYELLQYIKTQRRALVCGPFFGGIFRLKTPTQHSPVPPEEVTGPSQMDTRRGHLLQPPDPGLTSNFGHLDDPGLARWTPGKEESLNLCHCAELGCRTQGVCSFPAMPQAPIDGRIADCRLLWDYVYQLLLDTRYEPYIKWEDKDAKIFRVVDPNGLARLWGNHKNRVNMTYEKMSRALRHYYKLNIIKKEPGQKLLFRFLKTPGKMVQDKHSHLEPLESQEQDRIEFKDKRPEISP
In short, it runs like this:
as §1

The next assay addresses T8, ETV3 (Homo sapiens, UniProt P41162-2 1-143).
T8 sequence: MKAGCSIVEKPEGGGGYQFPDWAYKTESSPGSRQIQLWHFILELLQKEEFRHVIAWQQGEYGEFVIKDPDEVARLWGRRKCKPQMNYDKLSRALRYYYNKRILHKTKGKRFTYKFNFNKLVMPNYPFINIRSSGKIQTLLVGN
In short, it runs like this:
as §1

The target of another assay is ETV6 (Homo sapiens, UniProt P41212 1-452). In short, it runs like this:
as §1

Chain of ETV1 (P50549 whole entry): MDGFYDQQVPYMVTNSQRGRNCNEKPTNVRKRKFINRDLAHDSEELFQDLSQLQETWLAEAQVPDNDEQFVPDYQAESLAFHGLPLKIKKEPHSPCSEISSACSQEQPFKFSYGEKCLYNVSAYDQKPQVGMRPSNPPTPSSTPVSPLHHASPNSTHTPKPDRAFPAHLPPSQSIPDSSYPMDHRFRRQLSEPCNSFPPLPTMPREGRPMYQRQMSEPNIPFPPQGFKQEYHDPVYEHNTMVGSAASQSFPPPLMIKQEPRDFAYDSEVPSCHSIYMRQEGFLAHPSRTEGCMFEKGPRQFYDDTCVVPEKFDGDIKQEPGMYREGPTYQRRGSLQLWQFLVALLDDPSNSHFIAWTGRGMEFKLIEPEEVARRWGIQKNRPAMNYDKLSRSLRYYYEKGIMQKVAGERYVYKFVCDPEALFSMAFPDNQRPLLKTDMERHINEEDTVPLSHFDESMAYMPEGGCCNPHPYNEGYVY
Chain of ETV6 (P41212 whole entry): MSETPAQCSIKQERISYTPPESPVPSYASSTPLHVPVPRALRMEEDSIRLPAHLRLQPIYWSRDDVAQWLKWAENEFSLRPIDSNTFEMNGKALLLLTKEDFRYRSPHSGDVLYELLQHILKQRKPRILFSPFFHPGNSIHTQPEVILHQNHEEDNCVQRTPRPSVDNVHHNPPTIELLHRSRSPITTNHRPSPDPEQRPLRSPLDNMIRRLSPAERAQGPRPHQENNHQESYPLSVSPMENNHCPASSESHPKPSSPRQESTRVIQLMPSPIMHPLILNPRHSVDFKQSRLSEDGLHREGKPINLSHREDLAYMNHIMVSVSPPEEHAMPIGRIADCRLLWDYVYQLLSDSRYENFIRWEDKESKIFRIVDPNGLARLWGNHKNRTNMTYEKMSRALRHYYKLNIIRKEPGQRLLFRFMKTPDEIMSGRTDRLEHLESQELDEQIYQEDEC

Consider CATGCA, for which the binding signal with ELK4 was 1.05 fold enrichment (6-mer frequency, TF over GST control); with ETV2, 1.12 fold enrichment (6-mer frequency, TF over GST control); with ELF3, 1.16 fold enrichment (6-mer frequency, TF over GST control); with ETV1, 1.11 fold enrichment (6-mer frequency, TF over GST control); in the assay with ERF, 1.09 fold enrichment (6-mer frequency, TF over GST control); with ETV3L it was 1.16 fold enrichment (6-mer frequency, TF over GST control). For the same sequence, the binding signal with ETS2 is 1.06 fold enrichment (6-mer frequency, TF over GST control); with ETV7, 1.03 fold enrichment (6-mer frequency, TF over GST control); with ETV3, 1.05 fold enrichment (6-mer frequency, TF over GST control); with ETV6, 1.18 fold enrichment (6-mer frequency, TF over GST control).

The values are drawn from PMC7862700, “An all-to-all approach to the identification of sequence-specific readers for epigenetic DNA modifications on cytosine”.
